According to PubChem BioAssay AID697 (Columbia University Molecular Screening Center, 2007):
The campaign covered roughly 96,000 compounds. About 100 (0.1%) were called active.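 The calls were made as follows: active = activation at 2 µM above a set limit, the mean plus 5 SD (cut at about 37% in these data); inactive = the rest.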 The entries come from a sample that favours actives as a whole.

biological target: Tyrosine-protein phosphatase non-receptor type 22 (Homo sapiens) (UniProt Q9Y2R2); test: LYP phosphatase activators, primary screen, biochemical, DiFMUP fluorescence, 2 µM (AID 697); settings: recombinant LYP, at 2 µM, stronger effect = higher value, 0 = plate median, 100 = signal doubled
Sequence (Q9Y2R2 whole entry, looked up): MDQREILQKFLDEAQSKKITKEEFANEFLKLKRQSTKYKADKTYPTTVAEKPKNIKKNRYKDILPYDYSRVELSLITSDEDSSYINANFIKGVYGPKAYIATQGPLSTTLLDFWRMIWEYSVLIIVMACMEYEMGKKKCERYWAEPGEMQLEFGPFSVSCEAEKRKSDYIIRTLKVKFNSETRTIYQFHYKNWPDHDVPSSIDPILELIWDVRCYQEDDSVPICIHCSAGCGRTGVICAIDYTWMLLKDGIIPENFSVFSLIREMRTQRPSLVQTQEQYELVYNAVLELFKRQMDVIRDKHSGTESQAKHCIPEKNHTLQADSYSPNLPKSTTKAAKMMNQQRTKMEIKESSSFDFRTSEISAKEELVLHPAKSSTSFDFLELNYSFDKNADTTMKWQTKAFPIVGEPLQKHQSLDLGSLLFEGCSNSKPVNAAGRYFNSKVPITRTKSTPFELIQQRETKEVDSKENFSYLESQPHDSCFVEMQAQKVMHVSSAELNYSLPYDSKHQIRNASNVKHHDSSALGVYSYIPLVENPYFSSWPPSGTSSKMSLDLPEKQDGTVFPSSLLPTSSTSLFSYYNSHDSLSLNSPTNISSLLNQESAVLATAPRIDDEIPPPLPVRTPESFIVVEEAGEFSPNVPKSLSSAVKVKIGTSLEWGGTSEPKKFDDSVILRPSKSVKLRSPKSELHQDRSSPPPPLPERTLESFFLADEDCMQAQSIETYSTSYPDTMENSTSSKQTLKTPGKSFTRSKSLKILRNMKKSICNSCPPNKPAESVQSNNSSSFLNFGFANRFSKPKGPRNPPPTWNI

activation, inactive:
N#CCSc1nc2ccc(N3CCOCC3)cc2c(=O)n1CCc1ccccc1 3.3%, CCCCN(CC)CCNC(=O)c1[nH]c(C)c(C(C)=O)c1C 1.3%, CCCCNS(=O)(=O)c1ccc(S(=O)(=O)n2cnc3ccccc32)cc1 -10.5%, CCn1c(C)nc2c1C(=O)c1ccccc1C2=O -0.9%, CCOC(=O)Cn1c(-c2cccnc2Cl)nc2ccccc21 15.2%, Cc1ccc(C2=CSC3=NS(=O)(=O)CCN23)cc1C -4.4%, CC(Oc1ccc(-c2ccccc2)c(F)c1)c1ccn(S(=O)(=O)c2cccc3ccccc23)n1 (configuration not stated) -6.9%, CCCc1nc2ccccc2c(C(=O)OCC(=O)c2ccc3c(c2)NC(=O)CO3)c1CC 3.9%, CCN(CC)CCNC(=O)CCCCCn1c(=O)[nH]c2cc(C(=O)OC)ccc2c1=O 6.8%, CC1=CC(=O)C=CC1(C)C(Cl)(Cl)Cl (configuration not stated) 3.7%, CC(C)c1cc(C(=O)O)n[nH]1 1.7%, N#Cc1ccccc1CN1C(=O)S/C(=C/c2cccn2-c2cccc(C(=O)O)c2)C1=O -30.2%, Cc1noc(C)c1C(=O)N1CCOCC1 33%, CC(C)CC(=O)N1CCC(O)(CS(=O)(=O)Cc2ccccc2)CC1 -3.4%, CCCCCc1ccc(-c2ccc(C(=O)O)cc2)nc1 -8.9%, CC(C)C(=O)Nc1nnc(Sc2ccc(N(C)C)cc2)s1 -2.7%, COc1cccc(C(=O)Nc2ccc(NC(=O)c3ccco3)cn2)c1 6.7%, Cc1cc(C)c2c(-n3cccc3)c(C(=O)NNS(=O)(=O)c3ccc(F)cc3)sc2n1 -0.7%, CCOC(=O)C(=CNc1cccc(C)n1)C(=O)OCC 6.8%, C/C(=N/NC(=O)c1ccc(NC(=O)c2ccc(F)cc2)cc1)c1ccccc1 -1.9%, CCC(C)NC(=O)c1ccccc1NC(=O)c1ccccc1N(C)S(C)(=O)=O (configuration not stated) 0.7%, CC(=O)c1cc2c(cc1NC(=O)CN1CCCCCC1)OCO2 -5.9%, Cc1ccc(S(=O)(=O)/N=C(\CN2CCOCC2)N2CCOCC2)cc1 -1.4%, COc1ccc(NC(=O)CC2COc3ccccc3O2)c(OC)c1 (configuration not stated) 0.8%, CCN(CC)C(=O)CSc1nc2ccccc2o1 8.6%, Cc1cccc(C)c1OC(=O)CSc1nnc(-c2ccccc2)o1 1.3%, N#Cc1ccsc1NC(=O)CN1CCCCC1 5.2%, C=CCNC(=O)c1cc2nc(C3CC3)cc(C(F)F)n2n1 -5.5%, O=C(O)C1CC=CCC1C(=O)Nc1ccccc1C(=O)N1CCN(c2ccccc2)CC1 (configuration not stated) -3.2%, C/C(=N\NC(=O)c1ccc(C)cc1)C1C(=O)c2ccccc2C1=O -6.7%, Cc1ccc(-c2nc3ccccc3[nH]2)cc1NC(=O)c1sc2ccccc2c1Cl -22.6%, CC1=CC(C)(C)NC(=S)N1c1ccccc1 -7.5%, CO/N=C/c1ccc(N2CCN(C(=O)c3cccc(Cl)c3)CC2)c([N+](=O)[O-])c1 -0.2%, O=C1OC(c2ccc(Cl)cc2)=N/C1=C\c1cccnc1 7.7%, C=CCn1c(SCCOc2ccc(OC)cc2)nnc1C(NC(=O)c1ccc(OC)cc1)C(C)C (configuration not stated) -4.5%, c1ccc(-c2nccc(-c3ccc(-n4cnc5ccccc54)cc3)n2)nc1 -36.4%, COc1ccc(NC(=O)C2C3C=CC(C3)C2C(=O)NCc2ccccn2)c(OC)c1 (configuration not stated) -5%, NC(=O)C1(N2CCCCC2)CCN(C2CC(=O)N(Cc3ccc(N4CCCC4=O)cc3)C2=O)CC1 (configuration not stated) -5.5%, CC1=NN(/C(=N\c2nnc(C)s2)Nc2ccccc2)[C@H](c2ccc(C)cc2)S1 -6.4%, COc1ccc(CCN(C(=O)COc2ccccc2)c2nc(-c3ccccc3)cs2)cc1OC -13.3%, COc1ccc(N2CCN(C(=O)CNC(=O)c3ccc(C(C)(C)C)cc3)CC2)cc1 -8.3%, CCCCNC(=O)c1onc(CSc2cccc(OC)c2)c1C(=O)O 4.5%, CCOc1ccc(NC(=O)C2CC(=O)N=C(N)S2)cc1 (configuration not stated) -0.7%, COC(=O)[C@@H](NC(=O)Nc1cc(Cl)ccc1C)C(C)C 8.5%, O=C(CN1CCN(c2ccc(Cl)cc2)CC1)N1CCCC1 -12%, C=CCN(C(=O)Nc1ccc2oc(C)nc2c1)c1ccccc1 -7.1%, CCOC(=O)c1cnc(SCc2nc(N)nc(Nc3ccc(OC)cc3)n2)nc1N 0.5%, COc1ccc(C(=O)Cc2cnn(-c3ccccc3)c2)c(O)c1 -3%, COC(=O)c1ccccc1Sc1c(/C=N/OCc2ccc(Cl)cc2)c(C(F)(F)F)nn1C -3.5%, CS(=O)(=O)N(CC(=O)N1CCN(Cc2ccccc2)CC1)c1ccc2c(c1)OCCO2 -3.3%, CN(C)C(=O)c1cc(Br)ccc1Cl -3.6%, Cc1c(Nc2cc(N3CCCC(C)C3)c3nonc3c2[N+](=O)[O-])c(=O)n(-c2ccccc2)n1C (configuration not stated) 3.1%, Cc1cc(C)cc(N(CC(=O)N2CC=C(c3ccccc3)CC2)S(=O)(=O)c2c(C)noc2C)c1 -2.1%, FC(F)(F)c1nc2ccccc2nc1N/N=C/c1ccc(Cl)cc1 5.5%, COc1ccccc1CNS(=O)(=O)c1ccc(C)cc1 -13.5%, CC(C)(CCl)C(=O)Nc1ccc(Sc2ccc(F)cc2)cc1 1.3%, O=C(Oc1ccccc1C(=S)N1CCCCC1)c1cc([N+](=O)[O-])cc([N+](=O)[O-])c1 -4.4%, CC1(C)OC(=O)N2CCc3ccccc3C21C (configuration not stated) -7.1%, CC1(C)Cc2cccc(OCC(N)=O)c2O1 -3.7%, O=C(NN1C(=O)C2C3C=CC(C4CC34)C2C1=O)c1ccc(Cl)cc1 (configuration not stated) 3.3%, Cc1ccc(C(=O)N/C(=C/C=C/c2ccccc2)C(=O)NCc2ccco2)cc1 -2.3%, O=C(Nc1ccc(Br)cc1)C1CCC(=O)N1Cc1ccccc1Cl (configuration not stated) -2.1%
